From PubChem BioAssay AID652176 (Sanford-Burnham Center for Chemical Genomics, 2013) come the findings set out here.

The inhibition is the change of the read-out against control, counted positive when it falls.

SMILES strings stand for the structures. About 25 (1%) of roughly 2,400 compounds were called active. Not all results are given here. Values without a mark were called inactive.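 Rule for the calls: active = replicate-average signal at least 3 plate SD below neutral wells, shown as high inhibition, flagging enzyme-inhibiting false positives; inactive = the rest.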

In the experiment the test system is Beta-galactosidase (Escherichia coli), counter-screen for EBI2 antagonists. As to the kind of experiment: inhibitors of purified bacterial beta-gal – biochemical, luminescence, single concentration, counter-screen for EBI2 antagonist project, confirmation (AID 652176).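 Note: 0% = DMSO wells with enzyme and 100% = wells lacking enzyme; higher means stronger loss of beta-gal luminescence.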 The conditions noted are these: luminescent Galacton Star, 15 min, at 5 µM, active compounds read high. (Counterscreens check selectivity or assay interference.)
Regarding `CCOC(=O)N1CCN(C(=O)CSc2ccc(Cl)cc2)CC1`, the inhibition was 5.7%.

For `COc1ccc([C@H]2CC(=O)C=C(/C=C/c3ccc(Cl)cc3)C2)cc1`, the inhibition is -9.12%. The value for `COc1ccc([C@H]2CC(=O)C=C(c3ccc(C)cc3)C2)cc1` was 5.89%; that for `Fc1ccccc1/C=N/Nc1cc(N2CCCCC2)ncn1` was -5.12%. The value for `CCC(C)(C)NC(=O)c1cc([N+](=O)[O-])ccc1N1CCCCC1` was -7.53%. The value for `COc1ccc(Nc2cc(Sc3ccc(OC)cc3)ncn2)cc1` was 8.03%; that for `N#Cc1ccc(C2=CC(=O)C[C@H](c3ccc(Cl)cc3)C2)cc1` was 9%. For `Cc1cc(C)c2c(=O)n3c(nc2c1)C(CC(C)C)NC(=O)c1cc2ccccc2cc1-3` (centres undefined), the inhibition is 7.36%. On to `CCOC(=O)C1CCN(C(=O)COc2cc(C)c(Br)c(C)c2)CC1`, for which the inhibition is 2.96%. The value for `Cc1cc(Cl)c2oc(C(=O)N3CCC(O)(c4ccccc4)CC3)c(C)c2c1` was -14%; that for `Cc1ccc2oc(=O)c3cnn(CC(=O)N4CCCCCC4)c3c2c1` was 6.6%. Consider `O=C(CCNS(=O)(=O)c1ccccc1)NCCSc1ccc(Br)cc1`, for which the inhibition is -8.38%.

For `O=C(/C=C/c1ccc(Cl)cc1)N1CCN(c2ccccc2[N+](=O)[O-])CC1`, the inhibition is 3.83%. `O=C(/C=C/c1cccc([N+](=O)[O-])c1)N1CCN(Cc2ccccc2)CC1`: the inhibition is -5.48%.

In the case of `O=C(NCCNc1ccc([N+](=O)[O-])cc1)c1cccc2c(Br)cccc12`, the inhibition was 3.17%. As for `Cc1cs/c(=N\N=C\c2ccc(O)cc2)n1Cc1ccco1`, the inhibition is 10%. The value for `O=C(NCc1ccc(Cl)cc1)C1CCN(S(=O)(=O)c2cccs2)CC1` was 1.5%; that for `COc1ccc(-c2cn(-c3ccc(OC)cc3)c(=S)[nH]2)cc1` was 3.97%. The value for `O=C(NNC(=O)c1ccc2ccccc2c1)c1ccc(Cl)cc1` was 7.62%; that for `N#Cc1ccc(C(c2nnnn2CCc2ccccc2)N2CCCCCC2)cc1` (centres undefined) was 7.67%. The value for `COc1ccc(N(CC(=O)Nc2cc(OC)ccc2OC)S(=O)(=O)c2c(C)noc2C)cc1` was 6.51%. Regarding `Cc1ccc(CSCCNC(=O)CN(c2ccc(F)cc2)S(C)(=O)=O)cc1`, the inhibition is 3.75%. For `COc1ccc2cc(C3=CC(=O)C[C@H](c4ccc5c(c4)OCO5)C3)ccc2c1` the value was -16.2%; for `Cc1cc(OCCOc2cccc3cccnc23)c(C)cc1Cl`, 4.27%.
